Test results as given in PubChem BioAssay AID1159580 (chemical genetic matrix, 2015).
About 2,000 (36%) of roughly 5,500 compounds were called active. Another 18% or so got no clear call; they are omitted. No stated cut-off is given here; in the data, active means normalized growth mostly below about 0.91 (no sharp cut-off); inconclusive means no clear call, values can overlap the other calls; inactive means mostly above about 0.92. This is one part of the list.

Experiment: chemical genetic growth profiling, strain panel (AID 1159580);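 further: tested at 20 µM; growth read once vehicle control cultures reached saturation at 30 °C; 1 = growth at the plate median or of vehicle wells; lower values mean less growth of the strain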
Conditions: growth OD

Measured: normalized growth

COC(=O)c1ccc2c(c1)N(C)S(=O)(=O)CC2=O
inactive: S. cerevisiae deletion strains, locus YBR229C, strain ROT2, active compounds read low 0.998 | S. cerevisiae deletion strains, locus YDL101C, strain DUN1, active compounds read low 0.964 | S. cerevisiae deletion strains, locus YDR150W, strain NUM1, active compounds read low 0.997 | S. cerevisiae deletion strains, locus YEL061C, strain CIN8, active compounds read low 0.975 | S. cerevisiae deletion strains, locus YGR078C, strain PAC10, active compounds read low 1 | S. cerevisiae deletion strains, locus YHR030C, strain SLT2, active compounds read low 0.994 | S. cerevisiae deletion strains, locus YHR087W, strain rtc3, active compounds read low 1 | S. cerevisiae deletion strains, locus YJR043C, strain POL32, active compounds read low 1.02 | S. cerevisiae deletion strains, locus YJR075W, strain HOC1, active compounds read low 1.01 | S. cerevisiae deletion strains, locus YLR039C, strain RIC1, active compounds read low 0.989 | S. cerevisiae deletion strains, locus YLR058C, strain SHM2 (second series), active compounds read low 1.01 | S. cerevisiae deletion strains, locus YLR085C, strain ARP6, active compounds read low 0.853 | S. cerevisiae deletion strains, locus YLR262C, strain YPT6, active compounds read low 0.998 | S. cerevisiae deletion strains, locus YML094W, strain GIM5, active compounds read low 1 | S. cerevisiae deletion strains, locus YMR219W, strain ESC1, active compounds read low 0.996 | S. cerevisiae deletion strains, locus YMR263W, strain SAP30, active compounds read low 0.994 | S. cerevisiae deletion strains, locus YMR307W, strain GAS1, active compounds read low 0.872 | S. cerevisiae deletion strains, locus YNL128W, strain TEP1, active compounds read low 1.01 | S. cerevisiae deletion strains, locus YNL153C, strain GIM3, active compounds read low 0.932 | S. cerevisiae deletion strains, locus YNL298W, strain CLA4 (second series), active compounds read low 0.987 | S. cerevisiae deletion strains, locus YNL322C, strain KRE1, active compounds read low 0.993 | S. cerevisiae deletion strains, locus YNR030W, strain Alg12, active compounds read low 0.987 | S. cerevisiae deletion strains, locus YPL055C, strain LGE1, active compounds read low 0.99 | S. cerevisiae deletion strains, locus YPL241C, strain CIN2, active compounds read low 0.936 | S. cerevisiae deletion strains, locus YPR135W, strain CTF4, active compounds read low 1.03 | S. cerevisiae strains, strain wild type, active compounds read low 1.01
